Screens as filed in PubChem BioAssay.
D1 antagonist: blocks dopamine activation of the human D1 receptor. P21728. HEK293 TREx D1 cells, calcium flux, dopamine EC80; active compounds read low. activity change, negative = inhibition, % at 10 µM. actives 3.2% (n = 360,000); in the data active = activity change below about -30%
Target sequence (P21728 whole entry, looked up): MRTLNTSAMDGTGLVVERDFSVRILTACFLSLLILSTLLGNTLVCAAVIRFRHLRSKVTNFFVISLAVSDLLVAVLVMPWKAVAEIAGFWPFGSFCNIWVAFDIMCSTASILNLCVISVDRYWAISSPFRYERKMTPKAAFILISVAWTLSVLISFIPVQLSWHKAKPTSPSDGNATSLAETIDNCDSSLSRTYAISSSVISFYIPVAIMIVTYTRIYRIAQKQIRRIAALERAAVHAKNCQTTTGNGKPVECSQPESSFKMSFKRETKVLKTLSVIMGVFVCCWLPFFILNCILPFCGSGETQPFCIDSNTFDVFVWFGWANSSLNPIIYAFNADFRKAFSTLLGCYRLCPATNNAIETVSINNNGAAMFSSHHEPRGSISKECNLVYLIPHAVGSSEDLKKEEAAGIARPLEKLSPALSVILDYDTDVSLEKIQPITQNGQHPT
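Cells carrying a force-coupled, tetracycline-inducible human D1 receptor report calcium flux. Each well gets a 10 s baseline, compound with 180 s monitoring, then an EC80 dopamine stimulus with a second 180 s kinetic read.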
D1 ag: agonists of human D1 dopamine receptor; AID 504660; HEK293 T-REx D1 cells, calcium flux, agonist mode; actives 1% (n = 360,000); activation, % at 2 µM; in the data active = activation above about 30%
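Inducible HEK293 T-REx D1 cells, force-coupled to calcium signalling, were plated at 4000 cells/well with tetracycline and held overnight at 30 C. After no-wash calcium dye loading, compound-evoked calcium rise over 180 s flagged agonists.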
DRD3 antagonist: antagonists of human D3 dopamine receptor | D3R cells, DiscoveRx beta-arrestin luminescence, antagonist mode; active compounds read low | max response, negative = inhibition, % | actives 2.5% (n = 360,000) | AID 652054; in the data active = max response below about -50%; inconclusive = no clear call, values can overlap the other calls
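Cells plated overnight at 1500 cells/well, then exposed to library compounds with dopamine controls for 90 minutes at 37 degrees C. DiscoveRx reagent added for 30–60 minutes at room temperature; luminescence read, quantitative HTS format.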
DRD3 agonist: activates the human D3 dopamine receptor | actives 0.58% (n = 410,000) | P35462 | D3R DiscoveRx beta-arrestin cells, luminescence, 90 min | max activation, %; in the data active = max activation above about 30%
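Cells at 1500/well, incubated overnight, then treated with pinned compounds (dopamine as control) for 90 min at 37 degrees C. DiscoveRx reagent added for 30 - 60 minutes at room temperature; luminescence read.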
D1 potentiator: enhances dopamine response at the human D1 receptor. potentiation, % at 10 µM. HEK293 TREx D1 cells, calcium flux, dopamine EC20 potentiation. AID 504651. P21728. actives 0.036% (n = 360,000); in the data active = potentiation above about 30%
Of the large screens only hits and unclear results are named; the others gave an inactive call; ! = not active in a repeat. Rows were chosen to be rich in hits. Some 6% of all compounds tested hit in one or more screens of this group.

CCNc1c(C(=O)O)ccc2c1C(=O)c1ccccc1C2=O	DRD3 antagonist inconclusive
COc1ccc(CC(=O)Nc2ccc(NC(=O)c3ccccc3F)cc2)cc1	D1 ag 54
NC1=NCC2c3ccccc3Cc3ccccc3N12 (configuration not stated)	none (no result: D1 antagonist, D1 ag, DRD3 antagonist, D1 potentiator)
CC(C)[C@H](NC(=O)c1ccccc1Br)C(=O)OCc1nc2ccsc2c(=O)[nH]1	D1 antagonist -30.2
CC(=O)c1cccc(NC(=O)c2cc(C(C)C)on2)c1	D1 antagonist -36
Nc1nc2c(s1)CCCCCCCCCC2	none
CC(=O)Oc1ccc([C@@H]2COc3c(ccc4c3C=CC(C)(C)O4)C2)c(OC(C)=O)c1	DRD3 agonist 37.8 (no result: D1 antagonist, D1 ag, D1 potentiator)
COc1ccccc1-c1nc(SCC(=O)NCc2ccc(C)cc2)c2c(=O)n(C)c(=O)n(C)c2n1	none (no result: DRD3 antagonist)
CC(=NNC(=S)Nc1cccc(C)c1)c1ccccn1	none (no result: D1 antagonist, D1 ag, D1 potentiator)
O=C1CCCc2ccccc2N1	none
CCCN1CCN(C(=O)Nc2ccc(OCC)cc2)CC1	none
Cc1cc2oc(C(=O)N(Cc3ccccc3)C3CCS(=O)(=O)C3)cc(=O)c2cc1C (configuration not stated)	none (no result: DRD3 antagonist)
CC(C(=O)NCc1ccc(Cl)cc1)n1cccc1C(=O)c1ccccc1 (configuration not stated)	none
C/C(=N/NC(=O)c1ccc2c(c1)OCO2)c1cccc([N+](=O)[O-])c1	none
CC(C)Cn1c(CN2CCN(c3cccc(Cl)c3)CC2)nc2c1c(=O)[nH]c(=O)n2C	none (no result: DRD3 antagonist)
CC(=O)C(=Cc1ccc(-c2ccccc2)cc1)C(=O)c1ccccc1	DRD3 antagonist -53 (no result: D1 antagonist, D1 ag, D1 potentiator)
Cc1ccc(S(=O)(=O)N2CCCCC2)cc1NC(=O)Cn1ncc(Cl)c(Cl)c1=O	DRD3 antagonist -64 (no result: D1 antagonist, D1 ag, D1 potentiator)
c1ccc(SCCOCCN2CCOCC2)cc1	none
COc1ccccc1N1CCN(CCS(=O)(=O)c2cc(Cl)ccc2Cl)CC1	DRD3 antagonist -93 (no result: D1 antagonist, D1 ag, D1 potentiator)
Cn1cnc([N+](=O)[O-])c1S(=O)(=O)c1cccc(Cl)c1	DRD3 antagonist -92
O=C1CCN(S(=O)(=O)c2ccc(Cl)cc2)N1	none
Cc1cccc(CSc2cn(CC(=O)N3CCCCCC3)c3ccccc23)c1	none (no result: DRD3 antagonist)
Cc1nc(-c2ccccn2)nc(N2CCOCC2)c1Cl	D1 antagonist -43
CCCNC(=O)C1CCC(Cn2c(=O)c3sccc3n(CC(=O)N3CCCC(C)C3)c2=O)CC1 (configuration not stated)	none (no result: DRD3 antagonist)
COc1ccccc1N1CCN(CCCNC(=O)c2cnn(-c3cccc(Cl)c3)c2C2CCN(C(=O)OC(C)(C)C)CC2)CC1	D1 antagonist -31 (no result: DRD3 antagonist)
O=C(CSc1ccccc1C(=O)N1CCN(c2ccc([N+](=O)[O-])cc2)CC1)N1CCCC1	none (no result: D1 antagonist, D1 ag, D1 potentiator)
COc1ccc(S(=O)(=O)N2CCOCC2)cc1NC(=O)C1CCCN1C(=O)c1cccs1 (configuration not stated)	D1 antagonist -62
Cc1nnc(Sc2cc(NCCO)c([N+](=O)[O-])c3nonc23)s1	DRD3 antagonist -60.1
CCN(CC(=O)NCc1cccs1)C(=O)/C=C/c1cc(OC)ccc1OC	D1 antagonist -67
Cc1ccccc1Cn1cnc2c(cnn2C(C)(C)C)c1=O	none
COc1ccc(S(=O)(=O)N2CCN(c3ccccc3OC)CC2)cc1C(=O)N1CCCCC1	none
CC1CCCN(Cc2c(O)ccc3c(=O)c(-c4ccccc4Cl)c(C(F)(F)F)oc23)C1 (configuration not stated)	none (no result: DRD3 antagonist)
C/C(=N\NC(=O)c1cccc(N/N=C(\C)c2ccccc2)c1)c1ccccc1	none
Cc1cccc(NC(=O)c2cc(S(=O)(=O)N(C)c3ccc(F)cc3)ccc2Cl)n1	DRD3 antagonist -57
O=[N+]([O-])C(C1CCS(=O)(=O)C1)C1CCS(=O)(=O)C1 (configuration not stated)	D1 antagonist -32.9
CN1CCC(=C2c3ccccc3Sc3ccccc32)CC1	DRD3 antagonist -108.0 (no result: D1 antagonist, D1 ag, D1 potentiator)
CNc1c(C(=O)O)ccc2c1C(=O)c1ccccc1C2=O	DRD3 antagonist -74
CCOc1ccccc1NC(=O)c1ccc(-n2cncn2)nc1	none
